Screening results deposited in PubChem by several laboratories.
In the library only some 4.4% were active in any assay of this set; here they are far more common.
HUVEC tox IL1B = cytotoxicity in IL-1B stimulated HUVEC, primary screen, cytotoxicity control for IL-1B NFkB translocation project, imaging, Hoechst nuclear count, IL-1B stimulus | HUVEC cell count loss | 94,000 compounds, 0.41% hits | cell count reduction, % at 2 µM;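 active = cell count reduction more than 3 SD above the screen-wide mean, cut at about 70% in these data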;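 note: normalized per plate to untreated control cells as the no-loss baseline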
Cav3 T inh = Cav3.2 calcium influx blockers – cell-based, Fluo-4 calcium fluorescence, FDSS, MLSMR library, primary screen. Voltage-dependent T-type calcium channel subunit alpha-1H (Homo sapiens), O95180. Cav3.2-expressing cells; hits give low values. B-score at 10 µM. 100,000 compounds, 4% hits. AID 449739, 2010;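 active = single-dose well whose peak fluorescence ratio is a statistical outlier from its plate by either plate-standardised score or position-corrected B-score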
IL1B NFkB inh = inhibitors of IL-1B driven NFkB p65 nuclear import, primary screen, imaging, HUVEC, IL-1B stimulus, high-content imaging; AID 796, 2007; inhibition, % at 2 µM; HUVEC IL-1B NFkB p65 nuclear translocation imaging; 94,000 compounds, 0.43% hits;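 active = inhibition above about 30% together with a positive call from visual inspection of the well image, limit read from the data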;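 note: nuclear over cytoplasmic p65 intensity ratio measured by imaging; 0% = IL-1B stimulated DMSO wells and 100% = unstimulated DMSO wells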
IL1B NFkB pot = enhancers of NFkB p65 translocation in HUVEC – imaging, IL-1B stimulus, high-content imaging, primary screen; HUVEC IL-1B NFkB p65 nuclear translocation imaging; activation, % at 2 µM; 94,000 compounds, 0.3% hits; AID 819, 2007;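 active = activation above 40%, about the mean plus 3 SD, also judged a hit on visual image review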;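 note: percent activation is computed from the nuclear over cytoplasmic p65 intensity ratio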
* = called active by the depositor; ? = inconclusive; . = no result given.

SMILES	HUVEC tox IL1B	Cav3 T inh	IL1B NFkB inh	IL1B NFkB pot
Cc1c(C(=O)O)c(-c2ccccc2)nn1-c1ccccc1	95*	-4.3*	6	-6
O=C(CSc1nc2cccnc2n1Cc1ccccc1)NC1CCCCC1	11	-2.7	16	-16
COC(=O)c1sc2ncn(-n3c(C)ccc3C)c(=O)c2c1C	-1	.	-3	3
CCOC(=O)c1c(-c2ccccc2)csc1NC(=O)CSc1nnnn1C	15	-3.7	8	-8
Cc1ccc(S(=O)(=O)Nc2ccc(Br)cc2/C=N/n2cnnc2)cc1	-22	-0.33	-2	2
CSc1cccc(NC(=O)CN(c2cccc(C)c2)S(C)(=O)=O)c1	-4	-4.3*	-20	20
O=c1[nH]cnc2nn(-c3ccccc3)nc12	.	-3.7*	.	.
CCc1cccc(NC(=O)CS(=O)Cc2nc(-c3ccc(C)cc3)oc2C)c1 (stereo not drawn)	8	-6.7*	2	-2
Cc1ccccc1N(CC(=O)N/N=C/c1ccc(Cl)cc1)C(=O)c1ccccc1	0	-5.2*	15	-15
O=c1c(Cc2ccc(Cl)cc2Cl)c(O)ccn1Cc1ccc(Cl)cc1	0	-2.4	9	-9
C=C(C)Cn1c(-c2ccccc2)nc2ccccc21	-5	-4.1*	-30	30
Cn1c(=O)c2c3c(sc2n2c(SCC(N)=O)nnc12)CC(C(C)(C)C)CC3 (stereo not drawn)	-23	4.2*	-13	13
COC(=O)c1ccc(Oc2nc(N3CCCCC3)nc(N3CCOCC3)n2)cc1	10	-4.3*	5	-5
CNc1oc(-c2ccc(Cl)cc2)nc1P(=O)(c1ccccc1)c1ccccc1	.	-0.8	.	.
CCC(C)(C)n1nnnc1C(c1ccncc1)N1CCN(c2cccc(OC)c2)CC1 (stereo not drawn)	-32	.	-15	15
COc1ccc(-c2nnn(CC(=O)N(Cc3ccccc3Cl)C(C(=O)NCC3CCCO3)c3ccco3)n2)cc1 (stereo not drawn)	9	0.086	-2	2
CC1=NN(c2ccccc2)C(=O)C1(C)C	-1	-0.51	50*	-50
CCSc1nc(C(F)(F)F)cc(=O)n1-c1ccccc1	9	-0.26	-3	3
O=C(c1ccco1)N(CCC(c1ccccc1)c1ccco1)Cc1ccc(F)cc1 (stereo not drawn)	11	-3.9*	-2	2
C#CCOc1ccc(Br)cc1/C=N/O	-4	-1.2	46*	-47
CCCCOc1ccc(Br)cc1/C(C)=N/NC1=NCCN1	-20	-6.7*	-8	8
COc1ccc(-n2c(SCCC#N)nnc2-c2cc(Cl)ccc2OC)cc1Cl	-5	-4.3*	-12	12
COc1ccccc1N1CCN(C(=O)c2cc(-c3ccc(Cl)cc3)on2)CC1	14	-2.4	44*	-44
N#C/C(=C(/O)COC(=O)Cc1c[nH]c2ccccc12)c1nc2ccccc2[nH]1	5	-7*	4	-4
N#CC(C(=O)NCc1ccco1)c1nc2ccccc2nc1N1CCOCC1 (stereo not drawn)	-7	-3.6*	-4	4
SMILES	HUVEC tox IL1B	Cav3 T inh	IL1B NFkB inh	IL1B NFkB pot
N#Cc1c(C(F)(F)F)cc(-c2ccccc2)[nH]c1=O	8	-2.8	-10	10
CCn1nnnc1SCC(=O)Nc1nc(C)c(C)s1	-45	0.42	4	-4
COc1ccc(N(C(=O)c2ccccc2OC(C)=O)C(C)C2CC2)cc1 (stereo not drawn)	-93	0.16	-14	14
COC(=O)c1ccsc1NC(=O)c1ccc2c(c1)OCCO2	.	0.43	.	.
O=c1oc2ccccc2cc1NCc1ccccc1O	1	-5.2*	-12	12
Cc1cc(C)cc(N(CC(=O)NC2CC3CCC2C3)S(C)(=O)=O)c1 (stereo not drawn)	-16	0.047	-1	1
CCOC(=O)C1=C(C)OC(N)=C(C#N)C1c1ccc(OC)c(C)c1OC (stereo not drawn)	4	-0.25	-22	22
Cc1onc(-c2ccccc2Cl)c1C(=O)Nc1ccc2c(c1)OCO2	-18	-0.17	-43	?
CSc1ccccc1NC(=O)COc1ccccc1Cl	-3	0.049	-18	18
CC(=O)N1CCN2C(=O)C1CCCC(=O)c1cc(C)ccc12 (stereo not drawn)	-36	0.2	-7	7
COC(=O)C1=C(C(=O)OC)[C@@H]2N(Cc3ccccc3)c3ccccc3[C@@]23C[C@@H](C(=O)OC)N(C(=O)c2cccs2)C3=N1	.	-1.4	.	.
CC(=O)C(CC(=O)N1CCCc2ccccc21)C(=O)Nc1ccc(F)cc1 (stereo not drawn)	36	-1.9	2	-2
CCOC(=O)c1c(NC(=O)CSc2nnc(-c3ccncc3)n2Cc2ccco2)sc(C(C)=O)c1C	1	.	38*	-38
CC(C)CCNC(=O)c1ccc2c(c1)ncn2C1CCCCC1	4	0.8	0	0
Cc1ccc(N(C(=O)C2CCCC2)C2C=CS(=O)(=O)C2)cc1C (stereo not drawn)	-20	0.26	-44	44*
CNC(=O)Nc1cccc(C(F)(F)F)c1	-4	-1.1	-14	14
CCc1ccc(S(=O)(=O)NCc2csc(-c3ccccc3)n2)s1	-27	-3.2*	-13	13
COC(=O)CCN(C1CCCCC1)S(=O)(=O)c1ccc(S(=O)(=O)NC2CCCCC2)cc1	-16	-5.9*	-14	14
Cc1ccc2cc(CN(Cc3ccco3)C(=O)NC3CCCCC3)c(=O)[nH]c2c1C	10	-4.4*	-14	14
O=C(Nc1nc2ccccc2s1)C1CC(=O)N(c2ccc(Br)cc2)C1 (stereo not drawn)	0	-3.1	9	-9
Cn1c(SCc2cc(=O)[nH]c3ccccc23)nnc1-c1ccc(Br)cc1	-7	1.9	2	-2
COCCCNc1oc(COc2ccc(Cl)cc2Cl)nc1C#N	-13	-5.6*	2	-2
Cc1nnc(-c2cnn(C)c2N)n1Cc1ccccc1	10	-5.1*	-5	5
Cc1ccc(Nc2nc(CSc3nnnn3C)cs2)cc1	4	0.11	1	-1
COc1cccc(CNc2ccc(N3CCC(C)CC3)cc2)c1OC	-157	-7.7*	-8	9
COc1ccccc1Oc1nc(-c2ccccc2)cc(C)c1S(C)(=O)=O	-2	-2.1	-3	3
CCOC(=O)/C(C(N)=NCCO)=C(/O)c1ccccc1	-14	0.65	-11	11
O=[n+]1c2c(n([O-])c3cc(F)c(N4CCCC4)cc31)CCC2	-2	.	-28	28
